The source made the active and inactive calls.

One assay addresses Albumin (Bos taurus) (UniProt P02769). In words: compounds binding labelled BSA control protein – biochemical, small-molecule microarray, Alexa647 label, 635/667 nm fluorescence, artefact control for SMM control protein annotation, profiling panel (AID 1118).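 Also: score merges 667 nm emission intensity and signal-to-noise per printed compound spot.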 As to conditions: BSA-A647 binding, fluorescence 635 nm, higher = more signal.
Assay [1] in a line: probe aXIP binding to arrayed compounds – biochemical, NeuroSMM set, 635/667 nm fluorescence, primary screen (AID 1119).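 Also: probe is the protein aXip251-270 applied at 1 µg/mL to compound-printed slides; binding of probe to printed compounds measured as 667 nm fluorescence plus signal to noise.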 The conditions noted are these: small-molecule microarray, higher = more signal, called active from +8 up or from −8 down.
Assay [2] in a line: probe aNOTCH3 binding on compound microarray – biochemical, small-molecule microarray, 635/667 nm fluorescence, primary screen (AID 1120).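 Also: probe is a biotin-tagged antibody raised against NOTCH3 rather than NOTCH3 protein; score merges spot fluorescence near 667 nm with spot signal to noise.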 The conditions noted are these: higher = more signal.
Assay [3] is described as follows: probe aNOTCH2 binding on compound microarray – biochemical, small-molecule microarray, 635/667 nm fluorescence, primary screen (AID 1121).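 Also: score merges feature fluorescence read at 667 nm with its signal to noise.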 As to conditions: higher = more signal.
The target of assay [4] is Carbonic anhydrase 2 (Homo sapiens) (UniProt P00918). In words: compounds binding carbonic anhydrase 2 – biochemical, small-molecule microarray, Alexa647-labelled CAII, profiling panel (AID 1122). As to conditions: CAII-A647 binding fluorescence, higher = more signal.
Assay [5] can be described thus: COS7 lysate on small-molecule microarray, probe aHis, 635 nm (AID 1123).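 Also: z-score combines 667nm fluorescence intensity with signal-to-noise per printed compound spot.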 The conditions noted are these: COS7 cell lysate, fluorescence, higher = more signal.
The nature of assay [6]: probe aLAP1 signal on lysate-treated microarray – cell lysate, small-molecule microarray, COS7 lysate, primary screen (AID 1124).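 Also: lysate comes from COS7 cells expressing LAP1 and is applied at 0.3 µg/mL; score merges spot fluorescence near 667 nm with signal-to-noise over triplicate slides.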 The conditions noted are these: probe aLAP1, fluorescence, higher = more signal.
Another assay concerns Sam68 (KHDRBS1). The assay is described as follows: compounds binding KHDRBS1 protein – biochemical, small-molecule microarray, 635 nm fluorescence, primary screen (AID 1125).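 Also: score merges 667 nm channel intensity with signal to noise over triplicate slides.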 The conditions noted are these: higher = more signal.
The subject of assay [7] is Chordin-like protein 2 (CHRDL2). In words: compounds binding chordin-like 2 – biochemical, small-molecule microarray, 635 nm fluorescence, primary screen (AID 1126).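 Also: printed compound slides probed with Chrdl2 protein at 4 µg/mL for 1 h at 4 C; score merges 667 nm emission intensity with signal to noise over three replicate slides.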 As to conditions: fluorescence 635 nm, higher = more signal.
In assay [8] the target is Concanavalin-A (Canavalia ensiformis) (UniProt P02866). In words: compounds binding concanavalin A lectin – biochemical, small-molecule microarray, Alexa647 label, 635 nm, artefact control for SMM control protein annotation, primary screen (AID 1127).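 Also: z combines 667 nm emission intensity with signal-to-noise across three replicate slides.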 The conditions noted are these: ConA-A647 binding fluorescence, higher = more signal.
Sequence of Concanavalin-A (Canavalia ensiformis) (P02866 whole entry, looked up): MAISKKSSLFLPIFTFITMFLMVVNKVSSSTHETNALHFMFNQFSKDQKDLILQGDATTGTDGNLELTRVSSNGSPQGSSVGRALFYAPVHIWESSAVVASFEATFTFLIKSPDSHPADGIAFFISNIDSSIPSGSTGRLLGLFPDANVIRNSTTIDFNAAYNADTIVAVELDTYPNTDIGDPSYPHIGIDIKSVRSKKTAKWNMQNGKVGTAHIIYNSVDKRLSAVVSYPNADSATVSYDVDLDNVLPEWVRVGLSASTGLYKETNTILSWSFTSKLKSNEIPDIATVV
A short description of assay [9]: compounds binding Alexa647 anti-His antibody – biochemical, small-molecule microarray, 635 nm fluorescence, artefact control for SMM control protein annotation, primary screen (AID 1128).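 Also: score merges feature fluorescence with signal-to-noise for each printed compound spot.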 The conditions noted are these: higher = more signal.
In assay [10] the test system is Human papillomavirus type 1a E7 protein (residues 1-88). In words: HPV1a E7 small-molecule binders, primary screen, biochemical, small-molecule microarray, residues 1-88, 635 nm (AID 1129). The conditions noted are these: small-molecule microarray binding, fluorescence 635 nm; higher = more signal.
For assay [11], the target named is Focal adhesion kinase 1 (Homo sapiens) (UniProt Q05397). In words: PTK2 protein binding on printed compound slides – biochemical, small-molecule microarray, 635/667 nm fluorescence, BSA, DTT, primary screen (AID 1130).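 Also: composite of spot emission at 667 nm and signal to noise over triplicate slides.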 The conditions noted are these: 635 nm fluorescence, higher = more signal.
Sequence of Focal adhesion kinase 1 (Homo sapiens) (Q05397 whole entry, looked up): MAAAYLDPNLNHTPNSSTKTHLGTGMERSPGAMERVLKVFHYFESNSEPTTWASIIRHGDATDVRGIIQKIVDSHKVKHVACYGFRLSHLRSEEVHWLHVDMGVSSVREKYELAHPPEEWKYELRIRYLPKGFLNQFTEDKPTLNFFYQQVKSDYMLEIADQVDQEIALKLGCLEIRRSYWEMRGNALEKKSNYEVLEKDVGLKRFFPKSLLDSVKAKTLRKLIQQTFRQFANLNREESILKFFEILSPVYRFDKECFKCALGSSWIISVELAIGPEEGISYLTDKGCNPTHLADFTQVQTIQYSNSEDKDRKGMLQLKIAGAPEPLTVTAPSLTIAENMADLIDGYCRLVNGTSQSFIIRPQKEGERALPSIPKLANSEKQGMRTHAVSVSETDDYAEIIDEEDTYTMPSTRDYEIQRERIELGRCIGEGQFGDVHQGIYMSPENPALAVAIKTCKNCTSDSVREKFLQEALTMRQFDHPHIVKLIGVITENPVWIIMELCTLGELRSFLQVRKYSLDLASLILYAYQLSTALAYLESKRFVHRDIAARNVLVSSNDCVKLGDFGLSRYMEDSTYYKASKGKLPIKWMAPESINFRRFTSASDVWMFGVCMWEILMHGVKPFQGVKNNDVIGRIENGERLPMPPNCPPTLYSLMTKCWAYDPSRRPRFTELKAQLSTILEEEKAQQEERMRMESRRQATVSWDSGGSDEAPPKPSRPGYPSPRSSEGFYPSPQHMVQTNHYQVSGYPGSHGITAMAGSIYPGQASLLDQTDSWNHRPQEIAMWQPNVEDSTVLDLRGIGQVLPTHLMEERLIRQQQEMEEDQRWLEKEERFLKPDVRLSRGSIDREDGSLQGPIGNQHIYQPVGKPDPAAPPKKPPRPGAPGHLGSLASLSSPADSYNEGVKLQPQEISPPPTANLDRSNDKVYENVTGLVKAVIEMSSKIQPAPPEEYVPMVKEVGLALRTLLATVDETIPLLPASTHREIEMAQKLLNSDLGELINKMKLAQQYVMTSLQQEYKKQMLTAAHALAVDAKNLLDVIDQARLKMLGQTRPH
The test system of assay [12] is Fibrinogen (Alexa647-labelled). The assay is described as follows: Alexa647-fibrinogen binding to printed small molecules – biochemical, small-molecule microarray, 635/667 nm fluorescence, artefact control for SMM control-protein annotation, profiling panel (AID 1131).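 Also: z-score merges 667 nm fluorescence with per-spot signal-to-noise over triplicate slides.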 The conditions noted are these: fibrinogen-A647 binding fluorescence, higher = more signal.
The target of assay [13] is Follistatin (Homo sapiens) (UniProt P19883). In words: FST protein binding to printed compounds – biochemical, small-molecule microarray, 635/667 nm fluorescence, primary screen (AID 1132). The conditions noted are these: 635 nm fluorescence, higher = more signal.
Sequence of Follistatin (Homo sapiens) (P19883 whole entry, looked up): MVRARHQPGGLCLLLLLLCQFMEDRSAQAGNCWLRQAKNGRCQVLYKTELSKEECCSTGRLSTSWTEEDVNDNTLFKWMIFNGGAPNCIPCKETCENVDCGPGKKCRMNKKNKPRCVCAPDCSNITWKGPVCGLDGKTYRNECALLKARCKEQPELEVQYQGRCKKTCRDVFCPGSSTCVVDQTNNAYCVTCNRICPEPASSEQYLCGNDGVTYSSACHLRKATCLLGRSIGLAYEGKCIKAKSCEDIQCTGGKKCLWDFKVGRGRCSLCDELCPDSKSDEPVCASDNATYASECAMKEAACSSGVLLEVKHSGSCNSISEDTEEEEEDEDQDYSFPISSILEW
Assay [14] deals with Fibroblast growth factor 2 (Homo sapiens) (UniProt P09038). In words: basic fibroblast growth factor binding to printed compounds – biochemical, small-molecule microarray, 635/667 nm fluorescence, primary screen (AID 1133). The conditions noted are these: FGF2, fluorescence 635/667, higher = more signal.
Sequence of Fibroblast growth factor 2 (Homo sapiens) (P09038 whole entry, looked up): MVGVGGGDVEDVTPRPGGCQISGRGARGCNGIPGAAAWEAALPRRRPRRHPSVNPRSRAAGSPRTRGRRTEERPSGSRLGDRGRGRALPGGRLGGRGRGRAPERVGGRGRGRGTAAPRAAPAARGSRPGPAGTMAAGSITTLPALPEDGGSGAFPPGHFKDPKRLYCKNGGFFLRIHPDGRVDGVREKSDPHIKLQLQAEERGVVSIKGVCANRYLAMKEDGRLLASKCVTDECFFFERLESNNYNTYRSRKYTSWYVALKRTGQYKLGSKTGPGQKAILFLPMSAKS
A short description of assay [15]: JC-1 mitochondrial potential readout, lung cancer cells – cell-based, A549, JC-1 fluorescence, basal, 24 h, 100 nL, profiling panel (AID 1138).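 Also: A549 lung adenocarcinoma cells under basal conditions with no added stimulus; test concentration not given here.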 The conditions noted are these: higher = more signal.
Another assay deals with Lefty1. In words: Lefty1 protein binding to printed compounds – biochemical, small-molecule microarray, 635/667 nm fluorescence, primary screen (AID 1139). As to conditions: fluorescence 635/667, higher = more signal.
The subject of assay [16] is wheat germ agglutinin (Triticum aestivum), Alexa647-labelled. In words: Alexa647-WGA lectin binding to printed small molecules – biochemical, small-molecule microarray, 635/667 nm fluorescence, artefact control for SMM control-protein annotation, profiling panel (AID 1140).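 Also: score merges 667 nm feature emission with signal to noise over triplicate slides.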 As to conditions: WGA-A647 binding, 635 nm fluorescence, higher = more signal.
Assay [17] deals with Luciferin 4-monooxygenase (Photinus pyralis) (UniProt P08659). In words: inhibition of purified Photinus pyralis luciferase – biochemical, luminescence, purified enzyme, 2006 set, primary screen (AID 1141).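 Also: cell-free assay with purified firefly luciferase at 100 ng per well in PBS; test concentration not given here.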 The conditions noted are these: purified firefly luciferase, SteadyGlo luminescence, 30 min; higher = more signal, called active from +8 up or from −8 down.
Sequence of Luciferin 4-monooxygenase (Photinus pyralis) (P08659 whole entry, looked up): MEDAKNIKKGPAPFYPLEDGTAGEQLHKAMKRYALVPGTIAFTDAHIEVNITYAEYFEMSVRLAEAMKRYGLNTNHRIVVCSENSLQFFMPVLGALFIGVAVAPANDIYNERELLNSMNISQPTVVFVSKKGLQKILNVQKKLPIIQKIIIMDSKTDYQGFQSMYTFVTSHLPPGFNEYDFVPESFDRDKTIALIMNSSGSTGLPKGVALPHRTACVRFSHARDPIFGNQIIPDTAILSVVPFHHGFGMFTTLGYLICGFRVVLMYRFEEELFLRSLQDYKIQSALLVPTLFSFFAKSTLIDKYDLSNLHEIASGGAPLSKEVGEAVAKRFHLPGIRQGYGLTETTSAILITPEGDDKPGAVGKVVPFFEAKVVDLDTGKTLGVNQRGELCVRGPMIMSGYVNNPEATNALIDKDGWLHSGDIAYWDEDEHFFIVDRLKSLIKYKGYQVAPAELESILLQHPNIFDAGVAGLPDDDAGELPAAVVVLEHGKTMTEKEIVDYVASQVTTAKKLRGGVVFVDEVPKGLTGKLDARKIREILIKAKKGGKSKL

Sequence of Albumin (Bos taurus) (P02769 whole entry, looked up): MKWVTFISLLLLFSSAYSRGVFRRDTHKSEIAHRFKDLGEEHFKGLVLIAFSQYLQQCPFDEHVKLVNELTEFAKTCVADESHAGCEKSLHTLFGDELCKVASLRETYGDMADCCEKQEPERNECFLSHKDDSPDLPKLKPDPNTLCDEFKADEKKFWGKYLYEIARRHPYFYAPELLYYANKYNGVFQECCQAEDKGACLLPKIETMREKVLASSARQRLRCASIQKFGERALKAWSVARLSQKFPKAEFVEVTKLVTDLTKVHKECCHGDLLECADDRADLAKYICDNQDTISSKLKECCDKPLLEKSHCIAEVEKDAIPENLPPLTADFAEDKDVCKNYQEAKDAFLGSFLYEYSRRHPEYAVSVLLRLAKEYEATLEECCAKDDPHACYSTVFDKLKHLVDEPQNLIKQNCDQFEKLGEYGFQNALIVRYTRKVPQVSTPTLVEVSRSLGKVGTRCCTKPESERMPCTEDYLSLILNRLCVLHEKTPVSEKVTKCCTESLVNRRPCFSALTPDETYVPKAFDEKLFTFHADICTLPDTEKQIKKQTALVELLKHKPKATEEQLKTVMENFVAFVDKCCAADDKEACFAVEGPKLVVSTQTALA

Take `CCOC(=O)[C@H](Cc1ccccc1)NC(=O)CCC1CC(OC(=O)NCc2cccc3ccccc23)CC2(CCCC(COC(=O)NCC3CCCCC3)O2)O1` (stereo not given in full): the composite z-score with Albumin (Bos taurus) is -0.112; in [2] it was 0.0713; in [3], -0.123; in [4] it was 0.0394; in assay [5], 0.745; in assay [6] it was 0.395. For the same molecule, the composite z-score in the assay with Sam68 (KHDRBS1) came to 1.18; in [7], 0.54; in [8], 0.702; in assay [9], 1.05; in assay [10], 1.06; in [11], 0.289. Moreover, the composite z-score was 0.923 in assay [12]; 0.421 in assay [13]; 0.754 in [14]; 0.826 with Lefty1; -0.264 in assay [16]. Further, the composite Z-score in assay [1] is 0.878 (inactive). For the same molecule, the z-score is 0.624 in assay [15] and 0.632 (inactive) in assay [17].

For the molecule `CCOC(=O)CCN1C(=O)[C@H]2[C@H]3[C@H](O)[C@H](O)CC(=NNC(=O)OCc4ccc(OC)cc4)[C@H]3CC[C@H]2C1=O`, the composite z-score with Albumin (Bos taurus) is 0.33; in assay [2] it was -0.0328; in [3], -0.061; in [4], -0.0767; in [5], 0.205; in assay [6], -0.0428. The composite z-score is 0.576 in the assay with Sam68 (KHDRBS1); 0.382 in assay [7]; -0.0813 in assay [8]; -0.0305 in [9]; 0.568 in assay [10]; 0.0684 in assay [11]. The composite z-score is 0.446 in [12]; -0.0495 in assay [13]; 0.0077 in assay [14]; 0.161 with Lefty1; 0.282 in [16]. The composite Z-score in assay [1] was 0.0321 (inactive). Further, the z-score is -0.734 in assay [15] and 0.624 (inactive) in assay [17].

For `COC(=O)C1=C(C)N(Cc2ccccc2)C2=C3C(=O)OCC[C@@H]3[C@@](O)(C(=O)OC)C(=O)N2[C@@H]1c1ccccc1`, the composite z-score is -0.0298 with Albumin (Bos taurus); 0.0182 in assay [2]; -0.14 in assay [3]; -0.085 in assay [4]; 0.132 in [5]; -0.186 in [6]. Also, the composite z-score in the assay with Sam68 (KHDRBS1) was -0.0394; in [7] it was 0.487; in assay [8], 0.325; in assay [9], 0.0356; in assay [10] it was 0.0787; in [11] it was 0.19. Besides, the composite z-score in assay [12] is 0.332; in [13] it was 0.384; in assay [14] it was 0.402; with Lefty1, 0.836; in [16] it was 0.0974. Moreover, in assay [1], the composite Z-score was -0.135 (inactive). In addition, the z-score in assay [15] was 1.48; in [17], -0.653 (inactive).

Consider `O=C1C2=CC[C@H]3C(=O)N(c4ccc(F)cc4F)C(=O)[C@H]3[C@H]2[C@H](O)[C@@H]2O[C@H]12`, for which the composite z-score was 0.0384 in the assay with Albumin (Bos taurus); -0.165 in assay [2]; -0.118 in [3]; -0.0649 in [4]; -0.293 in [5]; 0.0054 in assay [6]. Also, the composite z-score in the assay on Sam68 (KHDRBS1) is 0.339; in assay [7] it was 0.783; in assay [8], 0.469; in [9] it was 0.0402; in assay [10], 0.679; in assay [11], -0.059. Besides, the composite z-score in [12] is 0.0936; in assay [13] it was 0.397; in assay [14], 0.34; with Lefty1, 0.616; in assay [16], -0.0273. For the same molecule, the composite Z-score in assay [1] is -0.778 (inactive). In addition, the z-score in assay [15] was 0.0712; in assay [17] it was -0.51 (inactive).

Turning to `COc1cccc([C@H](O)Cn2cc(-c3ccc(CON=C(C)C)cc3)nn2)c1`, the composite z-score in the assay with Albumin (Bos taurus) is 0.212; in assay [2] it was -0.0647; in assay [3], 0.127; in [4], -0.0261; in [5], -0.011; in assay [6], -0.169. Also, the composite z-score in the assay on Sam68 (KHDRBS1) was -0.937; in assay [7], 0.0083; in [8] it was -2.65; in assay [9], 0.0043; in assay [10], -1.15; in [11] it was -0.351. Further, the composite z-score in assay [12] is -1.01; in assay [13], -0.46; in [14], -0.153; in the assay with Lefty1 it was -0.324; in assay [16] it was -0.3. For the same molecule, the composite Z-score in assay [1] is -0.511 (inactive). For the same molecule, the results for the z-score in [15] and in [17] were -0.442 and 0.278 (inactive), respectively.
